PubChem BioAssay

Assay: HepG2 liver cancer cell viability effects, profiling panel, resazurin fluorescence, 24 h, PK04 Diversity Set (AID 1172); also: test concentration not given here
Settings: higher = more signal

SMILES | z-score
COc1cc(OC)c(C(O)C2C=CC3C(=O)N(c4ccccc4)C(=O)C3N2Nc2ccc(C(C)C)cc2)cc1Br (stereo not given) | 0.092
CC(C)c1nc2cc(Br)ccc2c(=O)o1 | 0.693
CN1C(=O)[C@@H]2[C@@H](CC(COc3ccccc3)=C3[C@@H](CCc4ccccc4)OB(O)C[C@@H]32)C1=O | -0.418
O=C(NCCN1CCOCC1)[C@@H]1c2ccccc2C(=O)N(Cc2ccc(OC(F)(F)F)cc2)[C@H]1c1ccc(CO)cc1 | -0.129
CN(C)c1ccc(C(O)C2C=CC3C(=O)N(Cc4ccccc4)C(=O)C3N2n2cnnc2)cc1 (stereo not given) | -0.659
CC(C)C(O)C1C=CC2C(=O)NC(=O)C2N1Nc1ccccn1 (stereo not given) | -0.984
COc1ccc([Si](C)(C)[C@@H]2[C@@H](CC(=O)N3Cc4ccccc4C[C@H]3CO)O[C@]3(C(=O)N(Cc4ccc(N5CCOC5=O)cc4)c4ccccc43)[C@H]2C)cc1 | -0.231
COCCOC(=O)N1C(=O)[C@@]2(c3cc(C#CCC(C(=O)OC)C(=O)OC)ccc31)[C@H](C(=O)Nc1nc3ccccc3s1)[C@H]1C(=O)O[C@H](c3ccccc3)[C@H](c3ccccc3)N1[C@@H]2c1ccc(O)cc1 | -0.218
COc1cc(CO)cc(I)c1O[C@H]1C=C(C(=O)NCCO)C[C@@H](NC2CCCCCC2)[C@@H]1O | 0.371
O=C(NC1CC1)[C@@H]1c2ccccc2C(=O)N(Cc2ccc(OC(F)(F)F)cc2)[C@H]1c1ccc(CO)cc1 | 1.26
CCOC(=O)C1=CC[C@@H](c2ccc(OC)cc2)N(S(=O)(=O)c2ccc(C)cc2)[C@H]1CC | 0.0292
CC1CC/C=C\[C@H]2OC34C=CCN(C(C)(C)C)C(=O)[C@H]3N(CCCO)C(=O)[C@@H]4C2C(=O)O1 (stereo not given in full) | -0.216
C=C(C)[C@@H]1CC=C(C(O)C2C=CC3C(=O)N(c4ccccc4)C(=O)C3N2Nc2ccc([N+](=O)[O-])cc2)CC1 (stereo not given in full) | -0.783
C=CCOC(=O)[C@@H]1[C@H]2C(=O)O[C@H](c3ccccc3)[C@H](c3ccccc3)N2[C@H](c2ccc(OCCOC(=O)[C@H]3C[C@H]4C(=O)NCC(=O)N4[C@H]3c3cccc(OCCO)c3)cc2)[C@@]12C(=O)Nc1ccc(I)cc12 | -0.155
COC(=O)[C@H](Cc1ccccc1)N1CC2=CCCC=C[C@@H]2[C@H]1[C@H](O)Cc1ccccc1 | 0.272
CC(=O)OCC1C2CC[C@H]3C(OCc4ccc(F)cc4C(F)(F)F)OC[C@]4(C)[C@H]3C2=C(CN4C(=O)OC(C)(C)C)[C@H](C)C1COC(C)=O (stereo not given in full) | -1.11
CC(=O)c1ccc(C(O)C2C=CC3C(=O)N(c4ccccc4)C(=O)C3N2Nc2ccc(C(C)C)cc2)cc1 (stereo not given) | -0.866
CC(C)NC(=O)[C@@]1(C)c2ccccc2C(=O)N(Cc2ccccc2)[C@H]1c1ccc(CO)cc1 | 0.107
CCCCC(O)C1C=CC2C(=O)N(c3ccccc3)C(=O)C2N1Nc1ccc([N+](=O)[O-])cc1 (stereo not given) | 0.172
Cc1ccc(S[C@]2(C(=O)NC3CC3)CC(=O)N(C(C)C)[C@@H]2c2ccc(CO)cc2I)cc1 | 0.0662
COCCOC(=O)N1C(=O)[C@@]2(c3cc(C#CCC(C(=O)OC)C(=O)OC)ccc31)[C@H](C(=O)Nc1nc3ccccc3s1)[C@H]1C(=O)O[C@H](c3ccccc3)[C@H](c3ccccc3)N1[C@@H]2c1ccc(OCCO)cc1 | 0.318
COC(=O)C1=CC(CCCO)=CC(c2cccs2)N(Cc2cc3c(cc2Br)OCO3)C=C1C(=O)OC (stereo not given) | -0.245
CN1C(=O)C2C(C1=O)C1C=C(c3ccc(CO)cc3)C2C(C2CC2)N1C (stereo not given) | -0.849
COCCCNC(=O)[C@@H]1c2ccccc2C(=O)N(Cc2ccc(OC(F)(F)F)cc2)[C@H]1c1ccc(CO)cc1 | 0.201
COCCCNC(=O)[C@@]1(CCC(=O)OC(C)(C)C)COC(c2ccc(OCCCO)cc2)=N1 | 1.18
O=C(O)[C@H](Cc1ccccc1)n1cc(C2(O)CCCCC2)nn1 | -0.466
CN(C)CCCC[C@@H]1NC(=O)[C@@H]2C[C@H](C(=O)NCCCCCCNC(=O)CS)[C@H](c3ccc(O)cc3)N2C1=O | 0.155
COC(=O)[C@@]1(Cc2ccc(OC)cc2)[C@H]2c3cc(C(=O)N4CCCC4)n(CCn4cc([N+](=O)[O-])nc4C)c3C[C@H]2CN1C(=O)c1ccccc1 | -0.916
[N-]=[N+]=NCc1ccccc1[C@@H]1OC(c2ccc(OCCCO)cc2)=N[C@]1(Cc1ccccc1N=[N+]=[N-])C(=O)O | 0.495
C=CCOC(=O)[C@H]1[C@@H]2C(=O)O[C@@H](c3ccccc3)[C@@H](c3ccccc3)N2[C@@H](c2ccc(OCCOC(=O)[C@H]3C[C@H]4C(=O)N[C@@H](CC(C)C)C(=O)N4[C@H]3c3ccc(O)cc3)cc2)[C@]12C(=O)Nc1ccccc12 | 0.0682
